Molecules are shown by their SMILES. Inconclusive results are not listed. Where a call stands in place of a potency, no number is given. The source made the active and inactive calls. Calls come from the whole dose curve; as a rule, active = well fitted inhibition curve with a large enough effect; inconclusive = small, poorly fitted or top-dose-only effect; inactive = flat fitted curve, though single readings scatter.

The subject of the assay is CRL-7250. Put plainly: qHTS assay to identify novel small-molecules to repurpose for Merkel cell carcinoma treatment (AID 1296009). Note: nearly all actives have a fitted effect of over 60% in size. To be noted: MCC and control cell lines, CellTiter-Glo viability, 72 h; series mostly up to 92 µM. In short, it runs like this: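 Dose-response viability screen; 72 hr exposure at 37 degree celsius; CellTiter-Glo added, 10 min room temperature, luminescence read; RLUs scaled between no-cell and DMSO wells.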
(In qHTS, concentration-response curves come from the screen itself.)
As for `COc1cc(NC(=O)c2cccc(-n3cc(NC(=O)Nc4cccc(C)c4)cn3)c2)cc(OC)c1OC`, the Potency entry is “inactive”. On to `CC(=O)O[C@@H]1[C@@H](OC(=O)/C=C/c2ccccc2)[C@@H](OC(C)=O)[C@H](O[C@H]2[C@@H]3C=CO[C@@H](O[C@@H]4O[C@H](CO)[C@@H](O)[C@H](O)[C@H]4O)[C@@H]3[C@@]3(CO)O[C@@H]23)O[C@H]1C`, for which the Potency entry is “inactive”.

`C[C@@H]1O[C@@H](OC2C(CO)OC(OCC3OC(OC(=O)[C@]45CCC(C)(C)CC4C4=CCC6[C@@]7(C)CC[C@@H](O)[C@](C)(C(=O)O)C7CC[C@@]6(C)[C@]4(C)CC5)C(O)C(O)C3O)C(O)C2O)[C@H](O)[C@H](O)[C@H]1O` (stereo not given in full): the outcome was “inactive [at 9.27 µM]”.

Turning to `COc1cc(O)cc(C)c1C(=O)O[C@H]1[C@@H](OC(C)=O)[C@H](n2ccc(=O)[nH]c2=O)O[C@@H]1CO`, the Potency entry is “inactive”. On the same count and under the same terms, under `C/C(=C/CCC(CO)C1CCC2(C)C3CCC4C(C)(C)C(OC5OC(CO)C(O)C(O)C5O)CC(O)C45CC35CCC12C)COC1OC(CO)C(O)C(O)C1O` (stereo not given) stands “inactive”; under `COc1ccccc1-c1ccc(-c2cn(C(=O)N3CCCCC3Cc3ccccc3)nn2)cc1` (stereo not given), “inactive”. Turning to `CC(C)S(=O)(=O)NC[C@H](C)c1ccc(NC(=O)c2cc(F)cc(F)c2)cc1`, the Potency entry is “inactive”.

Take `COc1cc(/C=C/C(=O)O[C@H]2[C@H](OC(=O)/C=C/c3cc(OC)c(O)c(OC)c3)O[C@H](CO[C@@H]3O[C@H](CO)[C@@H](O)[C@H](O)[C@H]3O)[C@@H](O)[C@@H]2O)ccc1O`: the Potency entry is “inactive”. The same measure, in the same setting: under `COC(=O)c1cc(Br)cnc1N1CCC(NC2CCCCC2)C(O)C1` (stereo not given) stands “inactive”; under `C/C=C/CCC1Cc2cc(O)c(CCCC)c(O)c2C(=O)O1` (stereo not given), “inactive”; under `COc1cccc(OC)c1-c1cc(C(=O)N[C@@H](CC(C)C)C(=O)O)nn1-c1ccnc2cc(Cl)ccc12`, “inactive”. On to `C/C=C/C=C/C1=C2C(=O)C3(C)C4C(C(=O)CC(O)/C=C/C)=C(O1)C1(C)C2C2(C)OC1(O)C4(C)OC23O` (stereo not given), for which the Potency result is “inactive”. Turning to `CCNC(=O)C1CC(F)(c2ccc(CN3CCCC3)c(F)c2)C1` (stereo not given), the Potency result was “inactive”. With `Oc1ccc([C@H]2COc3cc(O)ccc3C2)cc1`, the Potency entry was “inactive”. Regarding `CC1(C)C[C@H](O)C[C@@]2(C)[C@H]1[C@H](O)C=C1COC(=O)[C@@]12O`, the Potency entry was “inactive”.

As to `CC1(C=O)CCCC2(C)C1CCC13CC(CO)C(CCC12)C3` (stereo not given), the Potency entry is “inactive”. The same measure, in the same setting: under `COc1cc(COC2OC(CO)C(O)C(O)C2O)cc(OC)c1O` (stereo not given) stands “inactive”; under `CC(=O)OC1CC(=O)C2(C)C3CC4=C(OC(C)CC4=O)OC3(C)CCC2C1(C)C` (stereo not given), “inactive”.

In the case of `C[C@@H]1O[C@@H](O[C@H]2[C@H](O)[C@@H](O)[C@H](OC(=O)[C@]34CCC(C)(C)C[C@H]3C3=CCC5[C@@]6(C)CC[C@H](O[C@@H]7O[C@H](C(=O)O)[C@@H](O)[C@H](O)[C@H]7O)C(C)(C)C6CC[C@@]5(C)[C@]3(C)CC4)O[C@@H]2CO)[C@H](O)[C@H](O)[C@H]1O` (stereo not given in full), the outcome is “inactive [at 9.27 µM]”. Regarding `C=C1CCC2[C@@](C)(C=O)CCC[C@]2(C)[C@H]1CC/C(C)=C/CO` (stereo not given in full), the Potency entry was “inactive”. Turning to `O=C(/C=C/N1C[C@@H]2C[C@@H]1CN2c1ccccn1)c1ccccc1O`, the Potency entry was “inactive”. Regarding `O=C(O)/C=C/c1ccc(O)c(O[C@@H]2O[C@H](CO)[C@@H](O)[C@H](O)[C@H]2O)c1`, the Potency entry was “inactive”.

Regarding `COc1ccc(C(O[C@@H]2O[C@H](CO)[C@@H](O)[C@H](O)[C@H]2O)C(CO)Oc2ccc(/C=C/CO)cc2OC)cc1O` (stereo not given in full), the Potency entry was “inactive”. As to `CC1OC(OC2C(CO)OC(OCC3OC(OC(=O)C45CCC(C)(C)CC4C4=CCC6C7(C)CCC(OC8OC(C(=O)O)C(O)C(OC9OC(CO)C(O)C(O)C9O)C8O)C(C)(C)C7CCC6(C)C4(C)CC5)C(O)C(O)C3O)C(O)C2O)C(O)C(O)C1O` (stereo not given), the outcome was “inactive [at 9.27 µM]”. `NC(=O)[C@H](O[C@@H]1O[C@H](CO)[C@@H](O)[C@H](O)[C@H]1O)c1ccccc1`: the Potency entry was “inactive”.

For the molecule `CC1(C)CCC[C@@]2(C)[C@H]1[C@H](O)C=C1COC(=O)[C@@]12O`, the Potency entry is “inactive”. `CN1CCN(C2=Nc3ccccc3Nc3ccc(OS(=O)(=O)C(F)(F)F)cc32)CC1`: the Potency entry is “inactive”. `C=C1C(=O)OC2CC(C)=C(C(C)CCCO)C(O)C12` (stereo not given): the Potency result was “inactive”. As to `OC[C@@]1(O)CO[C@@H](OC[C@H]2O[C@@H](Oc3ccccc3)[C@H](O)[C@@H](O)[C@@H]2O)[C@@H]1O`, the Potency entry is “inactive”. On to `CCC[C@@H]1C[C@@H](C(=O)N[C@@H]([C@H]2O[C@H](SC)[C@H](O)[C@@H](O)[C@@H]2O)[C@@H](C)O)N(C)C1`, for which the Potency result was “inactive”.
